High-throughput results from PubChem.
In the library only some 21% were active in any assay of this set; here they are far more common.
NS1 inh: blocks influenza NS1 protein function | 270,000 compounds, 0.4% hits | AID 2326 | Potency, µM (doses to about 46.1 µM), without a hit: at the top dose activity, positive = more growth; calls by dose curve; further: potency means the concentration at half of the fitted maximal effect; actives are rising curves; nearly all actives have a fitted effect of over 50% in size
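Recovery from NS1-induced slow growth read by OD600 in budding yeast switched to galactose assay medium (pH 6.0, -URA) at 1:100 dilution. Compound 23 nl per well; the matching strain lacking NS1 serves as control.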
CHX counter: counter-screen for Shiga toxin inhibitors: cycloheximide protein synthesis inhibition; cell reporter, cycloheximide protein synthesis inhibition counterscreen; max response, %; 300,000 compounds, 12% hits; AID 2314; in the data active means max response mostly above about 13%, no sharp cut-off; inactive means mostly below about 14%; further: read at 38.3 µM for the half of the compounds with a filed dose; 0% is about no effect
Sm TGR inh: S. mansoni TGR enzyme inhibition | 360,000 compounds, 3% hits | Potency, µM (series often up to 114 µM), inactives show at the highest dose activity change, negative = inhibition, hits mostly inhibitors | Q962Y6 | purified TGR, DTNB reduction, TNB absorbance 405 nm; further: potency means the concentration at half of the fitted maximal effect; on the % scale 0 is the no-effect control and ±100 the full control effect; nearly all actives have a fitted effect of over 60% in size
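TGR 20 nM + NADPH 100 uM (dispensed conc.), cpd preinc 15 min RT; start with NADPH (500 uM addition) then DTNB (15 mM addition). Kinetic TNB absorbance, 405 nm filter. Four-parameter Hill fit across titration.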
Pf growth 48h: inhibits P. falciparum growth in the first generation, 48 h. Potency, µM (titrated, usually from 28.7 µM), inactives show at the highest dose activity change, negative = inhibition, usual class: inhibitors. P. falciparum luciferase growth in erythrocytes, 48 h. 310,000 compounds, 5.9% hits. AID 504832; further: potency means the concentration at half of the fitted maximal effect; on the % scale 0 is the no-effect control and ±100 the full control effect
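Luciferase-expressing parasites in RBCs, 2% Hct / 0.1% parasitemia final; RPMI 1640 + 0.5% Albumax; 37 C, 5% CO2, one generation; luminescence read-out, lower signal = inhibition.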
Pf growth 96h: inhibits malaria parasite growth, 96 h | P. falciparum luciferase reporter growth, 96 h | Potency, µM (doses to about 28.7 µM), for the others: at the highest dose activity change, negative = inhibition, most hits filed as inhibitors | 320,000 compounds, 6.9% hits; further: potency means the concentration at half of the fitted maximal effect; on the % scale 0 is the no-effect control and ±100 the full control effect
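96 h incubation, 37 C, 5% CO2, of luciferase-reporter P. falciparum-infected RBCs (2% hematocrit, 0.05% parasitemia final) with test compounds; endpoint luminescence.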
Shiga inhibitor: blocks Shiga toxin action in Vero cells | Vero cells, Shiga toxin protein synthesis inhibition reporter | inhibition, % at 38.7 µM | 290,000 compounds, 9.2% hits | AID 2315; in the data active means inhibition mostly above about 28%, no sharp cut-off; inactive means mostly below about 43%; further: 0% is about no effect
* marks the source's active call; other numbers are inactive results; [ ] = remark or other dose. Unless noted, the call rests on the fitted dose curve; in most records, active means well fitted curve in the direction sought with a large enough effect; inconclusive means small, poorly fitted or top-dose-only effect, or another doubt; inactive means no such curve, though single readings can be large; an effect the other way counts as inactive or inconclusive.

What do the screens show for `COc1cc(CN(C)CC(=O)c2[nH]c(C)c(C(C)=O)c2C)ccc1OC(F)F`?
NS1 inh: 3%; CHX counter: -2; Sm TGR inh: 22µM*; Pf growth 48h: inconclusive; Pf growth 96h: inconclusive; Shiga inhibitor: 7

How did CCOC(=O)C(C)NC(=O)C1CCN(c2ncnc3c2nc2n3CCCCC2)CC1 (stereo unspecified) do in these assays?
Sm TGR inh: 2%

What do the screens show for `Cc1ccc(-n2ncc3c2CCCC3NC(=O)CCc2cnccn2)cc1C` (stereo unspecified)?
NS1 inh: 3%; CHX counter: -1; Sm TGR inh: -21%; Pf growth 48h: 7%; Pf growth 96h: 65%; Shiga inhibitor: -4

How did CCOC(=O)N1CCN(CC(=O)c2ccc3c(c2)CCN3C(C)=O)CC1 do in these assays?
NS1 inh: inconclusive; CHX counter: -8; Sm TGR inh: 20µM*; Pf growth 96h: 9%; Shiga inhibitor: -17

How did COc1cc(/C=C/C(=O)Nc2cccc(S(=O)(=O)NC3=NCCCCC3)c2)ccc1OCC#N do in these assays?
Sm TGR inh: -8%; Pf growth 48h: 10µM*; Pf growth 96h: inconclusive

What do the screens show for `CC(=O)NCCC1CCN(C(=O)c2cc(COc3ccc(C)nc3)on2)CC1`?
NS1 inh: 3%; CHX counter: -2; Sm TGR inh: -5%; Pf growth 48h: 19%; Pf growth 96h: -12%; Shiga inhibitor: -6

How did Cn1c(=O)c2c(nc(CN3CCN(C(=O)c4ccco4)CC3)n2CCCc2ccccc2)n(C)c1=O do in these assays?
NS1 inh: 0%; CHX counter: -5; Sm TGR inh: inconclusive; Pf growth 96h: 7.4µM*; Shiga inhibitor: -18

Results for S=C(NC1CCCCC1)N1CCN(c2ccccn2)CC1 ?
NS1 inh: 2%; CHX counter: 7; Sm TGR inh: 6%; Pf growth 48h: -14%; Pf growth 96h: 12µM*; Shiga inhibitor: -10

How did O=C(O)C1CCN(C(=O)CSc2nc3ccccc3s2)CC1 do in these assays?
CHX counter: -11; Sm TGR inh: 1%; Pf growth 48h: 29%; Pf growth 96h: -11%; Shiga inhibitor: -11

What do the screens show for `Cc1nn(-c2ccccc2)c2c1C(c1ccco1)C(C#N)=C(N)O2` (stereo unspecified)?
NS1 inh: -82%; CHX counter: 40*; Sm TGR inh: inconclusive; Pf growth 48h: inconclusive; Pf growth 96h: 5%; Shiga inhibitor: 55*

What do the screens show for `O=S(=O)(NCc1ccccc1)c1ccc(S(=O)(=O)N2CCCCC2)cc1`?
NS1 inh: 3%; CHX counter: -3; Sm TGR inh: -24%; Pf growth 48h: 15%; Pf growth 96h: 5.2µM*; Shiga inhibitor: 42

How did Fc1cccc(NC(=S)NNc2c3ccccc3nc3ccccc23)c1 do in these assays?
CHX counter: 8; Sm TGR inh: -10%; Pf growth 48h: 2.1µM*; Pf growth 96h: 1%; Shiga inhibitor: 17

Results for COc1ccc(N(CC(=O)Nc2cc(Cl)ccc2OC)C2=NC3CS(=O)(=O)CC3S2)cc1 (stereo unspecified) ?
NS1 inh: -4%; CHX counter: -3; Sm TGR inh: -28%; Pf growth 48h: -18%; Pf growth 96h: inconclusive; Shiga inhibitor: -2

Results for CCN(CC)C(=O)CSC1=C(C#N)C(c2ccco2)C(C(=O)OCCOC)=C(C)N1 (stereo unspecified) ?
NS1 inh: 7%; CHX counter: 3; Sm TGR inh: -26%; Pf growth 48h: inconclusive; Pf growth 96h: inconclusive; Shiga inhibitor: 2

What do the screens show for `COc1ccc(-c2nc(C=O)cs2)cc1`?
NS1 inh: -33%; CHX counter: 13*; Sm TGR inh: 7%; Pf growth 48h: 19%; Pf growth 96h: 30%; Shiga inhibitor: 39*

Results for C=C1CCN(C(CC(C)C)C(=O)Nc2nc3ccc(Cl)cc3s2)S(=O)(=O)c2ccccc21 (stereo unspecified) ?
CHX counter: 6; Shiga inhibitor: 9

Results for O=C(Nc1ccc2nc[nH]c2c1)c1ccco1 ?
NS1 inh: 0%; CHX counter: 30*; Sm TGR inh: 0%; Pf growth 48h: 81%; Pf growth 96h: 135%; Shiga inhibitor: 71*

How did CCCCC(=O)Nc1ccc(Br)cn1 do in these assays?
NS1 inh: -4%; CHX counter: 22*; Sm TGR inh: -8%; Pf growth 96h: 67%; Shiga inhibitor: 61

Results for CCN(CC(=O)Nc1ccc(OC)cc1)C(=O)c1ccc(N2CCCC2=O)cc1 ?
Sm TGR inh: -22%; Pf growth 48h: -14%; Pf growth 96h: -19%

What do the screens show for `CCOc1ccccc1NC(=O)CCc1c(C)nn(-c2ccc(N3CCOCC3)nn2)c1C`?
Sm TGR inh: -9%

What do the screens show for `Cc1ccccc1NC(=S)c1nc2ccccc2[nH]1`?
NS1 inh: -66%; CHX counter: 42*; Sm TGR inh: 0%; Pf growth 48h: 3.3µM*; Pf growth 96h: -21%; Shiga inhibitor: active

What do the screens show for `O=C(NCc1cccs1)c1cc2c(s1)CCCC2`?
NS1 inh: -38%; CHX counter: 45*; Sm TGR inh: 7%; Pf growth 48h: 120%; Pf growth 96h: 111%; Shiga inhibitor: 86*

What do the screens show for `Cc1cc(C(=O)N/N=C/c2cccn2C)no1`?
NS1 inh: -2%; CHX counter: 10; Sm TGR inh: 0%; Pf growth 48h: 20%; Pf growth 96h: -9%; Shiga inhibitor: 18*

What do the screens show for `COc1ccc(-c2csc3nc(-c4ccc(F)cc4)oc(=O)c23)cc1OC`?
Sm TGR inh: 1%

Results for O=C1C(c2ccc(C(F)(F)F)cc2)=C(Nc2ccc(Cl)cc2)c2ccccc21 ?
Sm TGR inh: 4%

What do the screens show for `Cn1c(=NC(=O)c2ccccc2[N+](=O)[O-])sc2cc(S(C)(=O)=O)ccc21`?
NS1 inh: 19%; CHX counter: 64*; Sm TGR inh: 2%; Pf growth 48h: 149%; Pf growth 96h: 307%; Shiga inhibitor: 50*

What do the screens show for `CCCC(c1nnnn1Cc1ccco1)N1CCN(c2ccccc2)CC1` (stereo unspecified)?
NS1 inh: -7%; CHX counter: 0; Sm TGR inh: 0%; Pf growth 48h: inconclusive; Pf growth 96h: 20%; Shiga inhibitor: 18

What do the screens show for `Cc1cc2c(s1)c1cnn(Cc3ccc(S(C)(=O)=O)cc3)c(=O)c1n2C`?
CHX counter: 10; Shiga inhibitor: 6
